PubChem BioAssay (NCATS)
Records with an inconclusive call do not appear. Active and inactive are the calls of the source. The call rests on the fitted dose curve; in most records, active means well fitted curve in the direction sought with a large enough effect; inconclusive means small, poorly fitted or top-dose-only effect, or another doubt; inactive means no such curve, though single readings can be large; an effect the other way counts as inactive or inconclusive.

Legend:
[1] = P-glycoprotein substrates identified in KB-8-5-11 adenocarcinoma cell line, qHTS therapeutic library screen (AID 1346987); further: nearly all actives have a fitted effect of over 65% in size; further: potency means the concentration at half of the fitted maximal effect
Method in brief: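 Compounds are pinned in dose-response onto KB-8-5-11 cells (500 cells/well, colchicine-free medium) and left 72 h at 37 degree C. CellTiter-Glo luminescence then yields AC50 values.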

[2] = Primary qHTS for inhibitors of nuclear receptor binding SET domain protein 2 (NSD2) in an isogenic RCH-ACV NSD2 p.E1099K mutant (9B) (AID 1645876); further: nearly all actives have a fitted effect of over 70% in size; further: potency means the concentration at half of the fitted maximal effect
[3] = Primary qHTS for inhibitors of nuclear receptor binding SET domain protein 2 (NSD2) in an RCH-ACV wild type WT cells (2C) (AID 1645877); further: nearly all actives have a fitted effect of over 70% in size; further: potency means the concentration at half of the fitted maximal effect
[4] = molecular target: Glutathione peroxidase 1 (Homo sapiens) (UniProt P07203); assay: Primary qHTS Assay for Inhibitors of Recombinant Selenoprotein Glutathione Peroxidase 1 (GPX1) (AID 1845191); further: nearly all actives have a fitted effect of over 65% in size
Method in brief: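 NADPH consumption tracked by fluorescence at 340/450 nm between t=0 and t=15 min, room temperature. Final mix: 10 nM GPX1, 100 nM glutathione reductase, 1 mM GSH, 0.5 mM NADPH, 0.5 mM cumene hydroperoxide, 0.01% BSA; 30 min compound–enzyme preincubation.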

[5] = molecular target: Phospholipid hydroperoxide glutathione peroxidase GPX4 (Homo sapiens) (UniProt P36969); assay: Primary qHTS Assay for Inhibitors of Recombinant Selenoprotein Glutathione Peroxidase 4 (GPX4) (AID 1845192); further: nearly all actives have a fitted effect of over 65% in size
Method in brief: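 NADPH consumption followed by fluorescence at 340/450 nm, t=0 and after 15 min at room temperature. Reaction started with cumene hydroperoxide (0.5 mM final) after 30 min compound–GPX4 preincubation; final 200 nM GPX4, 100 nM GR, 1 mM GSH, 0.5 mM NADPH.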

[6] = molecular target: Luciferin 4-monooxygenase (Photinus pyralis) (UniProt P08659); assay: Primary firefly luciferase (FLuc) qHTS assay for identification of artifact compounds. (AID 1845220); settings: outcome: dose series up to 54.1 µM unless noted; further: nearly all actives have a fitted effect of over 60% in size
Method in brief: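 FLuc 10 nM; luciferin 10 uM; ATP 10 uM; Tris-acetate pH 7.6, Mg-acetate 10 mM; 15 min RT preincubation; 5 min reaction; luminescence.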

[7] = tested on: Nanoluciferase (engineered Oplophorus gracilirostris luciferase); assay: Primary Nanoluciferase (NLuc) qHTS assay for identification of artifact compounds. (AID 1845222);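 further: NLuc secreted into diluted conditioned medium of S16 cells; 0% = DMSO and -100% = no enzyme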
Method in brief: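 NLuc from S16 cell medium (1:55) plus test compounds, 15 min, room temperature. Luminescence after Nano-Glo (1:100) addition, 5 min.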

CRL-7250 = normal cell line; assay: Cytotoxic Profiling of Annotated Libraries Using Quantitative High-Throughput Screening (AID 1296008); settings: Five cell lines viability, CellTiter-Glo ATP luminescence, 48-72 h; max response: active compounds read low; further: nearly all actives have a fitted effect of over 60% in size; further: potency means the concentration at half of the fitted maximal effect; on max response: on the % scale 0 is the no-effect control and ±100 the full control effect
Method in brief: (§1)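 Cytotoxicity was measured as CellTiter-Glo ATP luminescence, read after 10 min at room temperature. Compound treatment of the cells lasted 48 or 72 hr at 37 degrees Celsius in a qHTS format.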

HEK293 = assay: as above; settings: Five cell lines viability, CellTiter-Glo ATP luminescence, 48-72 h; max response: active compounds read low
Method in brief: as §1

HaCat = assay: as above; settings: Five cell lines viability, CellTiter-Glo ATP luminescence, 48-72 h; max response: active compounds read low
Method in brief: as §1

NIH3T3 = assay: as above; settings: Five cell lines viability, CellTiter-Glo ATP luminescence, 48-72 h; max response: active compounds read low
Method in brief: as §1

C33A = assay: Primary qHTS to identify gynecologic anti-cancer compounds using libraries of approved drugs and bioactive compounds (AID 1345084); settings: Gynecologic cancer cell panel viability, ATPlite luminescence, 48 h; series mostly up to 57.5 µM; further: nearly all actives have a fitted effect of over 55% in size; further: potency means the concentration at half of the fitted maximal effect
Method in brief: (§2)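 ATP-based viability (ATPlite), 1,000 cells/well, 16 h pre-incubation, 48 h compound at 37 C, 5% CO2, 15 min RT before read.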

CASKI = assay: as above; settings: Gynecologic cancer cell panel viability, ATPlite luminescence, 48 h; series mostly up to 57.5 µM
Method in brief: as §2

Es-2 = assay: as above; settings: Gynecologic cancer cell panel viability, ATPlite luminescence, 48 h; series mostly up to 57.5 µM
Method in brief: as §2

HeLa = assay: as above; settings: Gynecologic cancer cell panel viability, ATPlite luminescence, 48 h; series mostly up to 57.5 µM
Method in brief: as §2

Hek293T = assay: as above; settings: Gynecologic cancer cell panel viability, ATPlite luminescence, 48 h, control line for the selectivity index; series mostly up to 57.5 µM
Method in brief: as §2

OV90 = assay: as above; settings: Gynecologic cancer cell panel viability, ATPlite luminescence, 48 h; series mostly up to 57.5 µM
Method in brief: as §2

PA-1 = assay: as above; settings: Gynecologic cancer cell panel viability, ATPlite luminescence, 48 h; series mostly up to 57.5 µM
Method in brief: as §2

Tov-21-G = assay: as above; settings: Gynecologic cancer cell panel viability, ATPlite luminescence, 48 h; series mostly up to 57.5 µM
Method in brief: as §2

Tov112D = assay: as above; settings: Gynecologic cancer cell panel viability, ATPlite luminescence, 48 h; series mostly up to 57.5 µM
Method in brief: as §2

Phospholipid hydroperoxide glutathione peroxidase GPX4 (Homo sapiens), sequence (P36969 whole entry, looked up): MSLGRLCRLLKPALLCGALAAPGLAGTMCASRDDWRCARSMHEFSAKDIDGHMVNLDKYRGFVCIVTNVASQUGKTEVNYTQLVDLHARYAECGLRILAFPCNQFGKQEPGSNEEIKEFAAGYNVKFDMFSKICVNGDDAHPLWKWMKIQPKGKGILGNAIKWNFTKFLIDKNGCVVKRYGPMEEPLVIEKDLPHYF
Glutathione peroxidase 1 (Homo sapiens), sequence (P07203 whole entry, looked up): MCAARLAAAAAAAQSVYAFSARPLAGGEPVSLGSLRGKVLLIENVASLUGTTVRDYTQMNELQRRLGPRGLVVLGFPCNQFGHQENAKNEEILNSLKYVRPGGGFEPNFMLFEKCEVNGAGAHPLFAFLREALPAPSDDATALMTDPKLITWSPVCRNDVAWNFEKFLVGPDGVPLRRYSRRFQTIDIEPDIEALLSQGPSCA

CC1=CC2(O)/C=C/C(C)(O)C(O)C(O)/C=C/C(=O)OC23C(=O)NC(CC(C)C)C3C1C (stereo unspecified)
inactive: Potency [1] | Potency [2] | Potency [3] | Potency [4] | Potency [5] | outcome [6] | Potency [7] | max response (CRL-7250) -1.26% | max response (HEK293) -8.27% | outcome (HaCat) | max response (NIH3T3) 0.398% | Potency (C33A) | Potency (CASKI) | Potency (Es-2) | Potency (HeLa) | Potency (Hek293T) | Potency (OV90) | Potency (PA-1) | Potency (Tov-21-G) | Potency (Tov112D)

CC(=O)O[C@H]1CC[C@H]2[C@@H]3CC[C@H]4CC(=O)C=C(C)[C@]4(C)[C@H]3CC[C@]12C
active: Potency (HEK293) 23100 nM
inactive: Potency [1] | Potency [4] | Potency [5] | outcome [6] | Potency [7] | max response (CRL-7250) -4.94% | outcome (HaCat) | max response (NIH3T3) -1.67% | Potency (C33A) | Potency (CASKI) | Potency (Es-2) | Potency (HeLa) | Potency (Hek293T) | Potency (OV90) | Potency (PA-1) | Potency (Tov-21-G) | Potency (Tov112D)

c1cncc(OC[C@@H]2CCN2)c1
inactive: Potency [1] | Potency [2] | Potency [3] | Potency [4] | Potency [5] | Potency [7] | max response (CRL-7250) 0.617% | max response (HEK293) 1.76% | max response (HaCat) 0.624% | max response (NIH3T3) -2.03% | Potency (C33A) | Potency (CASKI) | Potency (Es-2) | Potency (HeLa) | Potency (Hek293T) | Potency (OV90) | Potency (PA-1) | Potency (Tov-21-G) | Potency (Tov112D)

CN1CCc2cc3c(cc2[C@H]1[C@@H]1OC(=O)c2c1ccc1c2OCO1)OCO3
inactive: Potency [1] | Potency [2] | Potency [3] | Potency [4] | Potency [5] | Potency [7] | max response (CRL-7250) -0.453% | max response (HEK293) -2.62% | outcome (HaCat) | max response (NIH3T3) -16.9% | Potency (C33A) | Potency (CASKI) | Potency (Es-2) | Potency (HeLa) | Potency (Hek293T) | Potency (OV90) | Potency (PA-1) | Potency (Tov-21-G) | Potency (Tov112D)

CC(=O)O[C@@H]1[C@H]2CC[C@H]3[C@@](C)(O)[C@@H]4C[C@H](O)C(C)(C)[C@@]4(O)[C@H](O)C[C@@]13C[C@@]2(C)O
inactive: Potency [1] | Potency [2] | Potency [3] | Potency [4] | Potency [5] | outcome [6] | Potency [7] | outcome (CRL-7250) | max response (HEK293) 2% | max response (HaCat) -9.56% | max response (NIH3T3) 4.65% | Potency (C33A) | Potency (CASKI) | Potency (Es-2) | Potency (HeLa) | Potency (Hek293T) | Potency (OV90) | Potency (PA-1) | Potency (Tov-21-G) | Potency (Tov112D)

COc1ccc2c3c4n(c2c1)[C@@H](C=C(C)C)OOC(C)(C)C[C@@H]4N1C(=O)[C@@H]2CCCN2C(=O)[C@]1(O)[C@H]3OCC=C(C)C
inactive: Potency [1] | Potency [2] | Potency [3] | Potency [4] | Potency [5] | outcome [6] | Potency [7] | outcome (CRL-7250) | max response (HEK293) -3.84% | max response (HaCat) -11% | max response (NIH3T3) 0.42% | Potency (C33A) | Potency (CASKI) | Potency (Es-2) | Potency (HeLa) | Potency (Hek293T) | Potency (OV90) | Potency (PA-1) | Potency (Tov-21-G) | Potency (Tov112D)

CC(=O)N1N=C(c2ccc(N)cc2)c2cc3c(cc2C[C@H]1C)OCO3
inactive: Potency [1] | Potency [3] | Potency [4] | outcome [6] | Potency [7] | max response (CRL-7250) -0.992% | max response (HEK293) -4.81% | max response (HaCat) -4.11% | max response (NIH3T3) -2.08% | Potency (C33A) | Potency (CASKI) | Potency (Es-2) | Potency (HeLa) | Potency (Hek293T) | Potency (OV90) | Potency (PA-1) | Potency (Tov-21-G) | Potency (Tov112D)

CN1C(=O)CN=C(c2ccccc2Cl)c2cc(Cl)ccc21
inactive: Potency [1] | Potency [2] | Potency [3] | Potency [4] | Potency [5] | outcome [6] | Potency [7] | outcome (CRL-7250) | max response (HEK293) -5.69% | max response (HaCat) 2.59% | max response (NIH3T3) 4.35% | Potency (C33A) | Potency (CASKI) | Potency (Es-2) | Potency (HeLa) | Potency (Hek293T) | Potency (OV90) | Potency (PA-1) | Potency (Tov-21-G) | Potency (Tov112D)

C=CCN1CCC2(C)c3cc(O)ccc3C[C@H]1[C@H]2C
inactive: Potency [1] | Potency [2] | Potency [3] | Potency [5] | Potency [7] | max response (CRL-7250) -1.35% | max response (HEK293) -5.37% | max response (HaCat) -10.4% | max response (NIH3T3) 1.43% | Potency (C33A) | Potency (CASKI) | Potency (Es-2) | Potency (HeLa) | Potency (Hek293T) | Potency (OV90) | Potency (PA-1) | Potency (Tov-21-G) | Potency (Tov112D)

C=C1[C@@]23C(=O)O[C@H](C)[C@]24O[C@@]2(C(=C)[C@]5(C=CC(=O)OC5(C)C)CC[C@]32C)[C@H](O)[C@@]1(C)OC4=O
inactive: Potency [1] | Potency [2] | Potency [3] | Potency [4] | Potency [5] | outcome [6] | Potency [7] | max response (CRL-7250) -20.6% | max response (HEK293) -10.4% | outcome (HaCat) | max response (NIH3T3) 0.197% | Potency (C33A) | Potency (CASKI) | Potency (Es-2) | Potency (HeLa) | Potency (Hek293T) | Potency (OV90) | Potency (PA-1) | Potency (Tov-21-G) | Potency (Tov112D)

C[C@@H]1CCC/C=C/[C@H]2C[C@@H](O)C[C@@H]2[C@@H](O)/C=C/C(=O)O1
active: Potency [1] 164 nM | Potency [2] 290 nM | Potency [3] 409 nM | Potency (CRL-7250) 206 nM | Potency (HEK293) 920 nM | Potency (HaCat) 259 nM | Potency (NIH3T3) 4110 nM | Potency (C33A) 891 nM | Potency (CASKI) 1260 nM | Potency (Es-2) 501 nM | Potency (HeLa) 501 nM | Potency (Hek293T) 1000 nM | Potency (OV90) 316 nM | Potency (PA-1) 447 nM | Potency (Tov-21-G) 1120 nM | Potency (Tov112D) 1000 nM
inactive: Potency [5] | outcome [6] | Potency [7]
